{
  "source": "PubChem BioAssay (Tox21)",
  "note": "Inconclusive results are not listed. Values without a mark were called inactive. Activity calls are given as the source filed them. The call rests on the fitted dose curve; in most records, active means well fitted cell-killing curve with a large enough effect in the repeat runs; inconclusive means weak or mixed curves, or effect the other way; inactive means flat fitted curve, though single readings scatter. On the % scale 0 is the no-effect control and ±100 the full control effect; potency means the concentration at half of the fitted maximal effect.",
  "data": [
    {"assay": "qHTS RealTime-Glo MT Cell Viability Assay in HepG2 cells - 40 hour (AID 1224870); further: nearly all actives have a fitted effect of over 50% in size", "settings": "RealTime-Glo luminescence; series mostly up to 76.8 µM; activity change, negative = cytotoxic: at the top concentration", "description": "National Center for Advancing Translational Sciences [NCATS]\nNIH Chemical Genomics Center [NCGC]\nU.S. Environmental Protection Agency [EPA]\nNational Institutes of Environmental Health Sciences [NIEHS]\nNational Toxicology Program [NTP]\nU.S. Food and Drug Administration [FDA]\nMeasure of cell viability is critical in the cell-base assay. Analysis of cell viability is necessary for the characterization of cell responses to cytotoxic drugs and environmental stress. A RealTime-Glo MT Cell Viability Assay to monitor cell viability in real time of continues cell culture during 40 hours of compound treatment was used to screen Tox21 10K library compounds in HepG2 cells. The RealTime-Glo MT Cell Viability Assay is a nonlytic, homogeneous, bioluminescent method to measure cell viability in real time using a simple, plate-based method. The assay involves adding NanoLuc luciferase and a cell-permeant prosubstrate to cells in culture. Viable cells reduce the proprietary prosubstrate to generate a substrate for NanoLuc luciferase. This substrate diffuses from cells into the surrounding culture medium, where it is rapidly used by the NanoLuc Enzyme to produce a luminescent signal. The signal correlates with the number of viable cells, making the assay well suited for cytotoxicity studies.\nTox21 Assay Protocol Summary:\nThe mixture of HepG2 cell suspension and reagents were dispensed at 600cells/6 ul/well in 1536-well tissue culture treated black solid bottom plates using a Multidrop dispenser. After the assay plates were incubated at a 37 C/5% CO2 incubator for 5 hours, 23 nL of compounds dissolved in DMSO, positive and negative controls was transferred to the assay plate by a pintool work station. The plates were incubated at 37 C for 40 hours. The luminescence intensity were measured at 0h, 8h, 16h, 24h, 32h and 40h time points using ViewLux plate reader during compound treatment.", "values": [
      {"smiles": "COc1ccc(-n2nc(CCC(=O)N(C)O)cc2-c2ccc(Cl)cc2)cc1", "activity change, negative = cytotoxic": "-16.5% [at 35.3 µM]"},
      {"smiles": "O=C(O)c1cccc(Cl)n1", "activity change, negative = cytotoxic": "-1.63%"},
      {"smiles": "Cc1cccc(C)c1NC(=O)CN1CCN(CCCC(c2ccc(F)cc2)c2ccc(F)cc2)CC1", "Potency": "23.9 µM (active)"},
      {"smiles": "Clc1nc2ccccc2s1", "activity change, negative = cytotoxic": "30.2%"},
      {"smiles": "CCC(C)(C)c1cc(O)c(C(C)(C)CC)cc1O", "activity change, negative = cytotoxic": "-19.5%"},
      {"smiles": "Cn1cccc1", "activity change, negative = cytotoxic": "0.655%"},
      {"smiles": "CCCCCCCCCCCCCOP(=O)(O)O", "activity change, negative = cytotoxic": "-0.146%"},
      {"smiles": "O=C1Nc2ccc(Cl)cc2[C@@](C#CC2CC2)(C(F)(F)F)O1", "activity change, negative = cytotoxic": "-21.1% [at 35.3 µM]"},
      {"smiles": "ClC/C=C\\CCl", "activity change, negative = cytotoxic": "-2.1%"},
      {"smiles": "CCCCCCCCC(C)=O", "activity change, negative = cytotoxic": "-1.11%"},
      {"smiles": "C=C(C)CCCC", "activity change, negative = cytotoxic": "-0.443%"},
      {"smiles": "C=CC/C=C/C/C=C/C/C=C/C", "activity change, negative = cytotoxic": "7.93%"},
      {"smiles": "Clc1ccc(C(Cn2ccnc2)OCc2c(Cl)cccc2Cl)c(Cl)c1", "note": "(stereo not given)", "activity change, negative = cytotoxic": "-20.1% [at 35.3 µM]"},
      {"smiles": "COc1ccccc1OCCNCC(O)COc1cccc2[nH]c3ccccc3c12", "note": "(stereo not given)", "Potency": "23.9 µM (active)"},
      {"smiles": "O=C1C=CC(=O)N1c1ccccc1", "Potency": "11 µM (active)"},
      {"smiles": "Cc1c(-c2ccc(O)cc2)n(Cc2ccc(OCCN3CCCCCC3)cc2)c2ccc(O)cc12", "Potency": "9.52 µM (active)"},
      {"smiles": "Cc1c(C)n(Cc2ccccc2)c2ccc(C(=O)OCCN(C)C)cc12", "Potency": "23.9 µM (active)"},
      {"smiles": "CC(CN(C)C)CN1c2ccccc2CCc2ccccc21", "note": "(stereo not given)", "activity change, negative = cytotoxic": "-9.43% [at 35.3 µM]"},
      {"smiles": "Oc1c(Br)cc(Br)c2cccnc12", "activity change, negative = cytotoxic": "-12.5% [at 35.3 µM]"},
      {"smiles": "c1ccc(Nc2cccc3ccccc23)cc1", "Potency": "inactive"},
      {"smiles": "O=C1NCCN1CCN1CCC(c2cn(-c3ccc(F)cc3)c3ccc(Cl)cc23)CC1", "Potency": "26.8 µM (active)"},
      {"smiles": "C=CC(=C)CCC=C(C)C", "activity change, negative = cytotoxic": "-13%"},
      {"smiles": "[O]=[Zr]", "activity change, negative = cytotoxic": "-2.41%"},
      {"smiles": "C/C=C/C(=O)C1=C(C)CCCC1(C)C", "activity change, negative = cytotoxic": "-4.07%"},
      {"smiles": "COc1cc(C(C)C)c2c(c1)S(=O)(=O)N(COc1cc(=O)n3cccc(OCCN4CCCCC4)c3n1)C2=O", "activity change, negative = cytotoxic": "-2.06% [at 15.8 µM]"},
      {"smiles": "C=C(C)C(=O)OCCC[Si](Cl)(Cl)Cl", "activity change, negative = cytotoxic": "0.0883%"},
      {"smiles": "O=S(=O)(O)c1cc(S(=O)(=O)O)c2ccc3c(S(=O)(=O)O)cc(S(=O)(=O)O)c4ccc1c2c43", "activity change, negative = cytotoxic": "8.14% [at 15.8 µM]"},
      {"smiles": "CCCCCCCCCC(=O)N(C)C", "activity change, negative = cytotoxic": "-0.424%"},
      {"smiles": "Cc1cc(=O)[nH]c(=O)[nH]1", "activity change, negative = cytotoxic": "-6.29%"},
      {"smiles": "Clc1ccc(C(c2ccccc2Cl)C(Cl)Cl)cc1", "note": "(stereo not given)", "Potency": "inactive"},
      {"smiles": "C1CC(COCC2CO2)CCC1COCC1CO1", "note": "(stereo not given)", "activity change, negative = cytotoxic": "-0.836%"},
      {"smiles": "Cc1ccc(-n2[nH]c(C)c(N=Nc3cccc(-c4cccc(C(=O)O)c4)c3O)c2=O)cc1C", "activity change, negative = cytotoxic": "-23.4% [at 35.3 µM]"},
      {"smiles": "CC(C)N=C(N)/N=C(\\N)Nc1ccc(Cl)cc1", "activity change, negative = cytotoxic": "-5.69% [at 35.3 µM]"},
      {"smiles": "CCOC(=O)COc1ccc(C)cc1", "activity change, negative = cytotoxic": "2.07%"},
      {"smiles": "C[C@H]1O[C@@H](O[C@H]2[C@@H](O)C[C@H](O[C@H]3[C@@H](O)C[C@H](O[C@H]4CC[C@@]5(C)[C@H](CC[C@@H]6[C@@H]5C[C@@H](O)[C@]5(C)[C@@H](C7=CC(=O)OC7)CC[C@]65O)C4)O[C@@H]3C)O[C@@H]2C)C[C@H](O)[C@@H]1O", "Potency": "inactive"},
      {"smiles": "CO[C@H]1C=CO[C@@]2(C)Oc3c(C)c(O)c4c(O)c(cc(O)c4c3C2=O)NC(=O)/C(C)=C\\C=C/[C@H](C)[C@H](O)[C@@H](C)[C@@H](O)[C@@H](C)[C@H](OC(C)=O)[C@@H]1C", "activity change, negative = cytotoxic": "-16.4%"},
      {"smiles": "CC(=O)O[C@@H]1C[C@@H]2CC[C@@]1(C)C2(C)C", "activity change, negative = cytotoxic": "2.28%"},
      {"smiles": "C(=C/c1ccccc1)/c1ccccc1", "activity change, negative = cytotoxic": "1.41%"},
      {"smiles": "CC(C)OC(=O)c1cc(C(=O)OC(C)C)cc([N+](=O)[O-])c1", "activity change, negative = cytotoxic": "-0.696%"},
      {"smiles": "COc1nccnc1CC(C)C", "activity change, negative = cytotoxic": "-3.77%"}
    ]}
  ]
}
